Measurements: PubChem BioAssay AID2685 (National Center for Advancing Translational Sciences (NCATS), 2010)
Among all 320,000 compounds or so, about 2,100 (0.66%) were called active. Another 53% or so got no clear call; they are omitted. Calls follow the shape of the dose curve; as a rule, active = well fitted inhibition curve with a large enough effect in the signal ratio, with a control signal flat (not every such curve was filed as active); inconclusive = small, poorly fitted or top-dose-only effect, or effect the other way, or a change in a side signal; inactive = flat fitted curve, though single readings scatter; the % refers to the signal ratio. This excerpt belongs to a sample that is enriched for actives.

Assay: qHTS Assay for Lipid Storage Modulators in Drosophila S3 Cells;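 as to cell number change: cells counted by Cell Tracker Red CMTPX staining in the red channel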
Conditions: BODIPY lipid droplet fluorescence, 18-24 h, cells fed with added oleic acid; cell number change: measured here: cell count max response; series mostly up to 46.1 µM
Summary of the method: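 Drosophila S3 cells got compounds at several concentrations plus oleic acid (400 uM solution). Laser-scanning cytometry with 488 nm excitation read lipid droplets at 500-530 nm and cells at 575-640 nm. Percent activity was relative to 20 uM Triacsin C.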
Potency is read from the fitted curve at half-maximal effect.

Row | SMILES | Potency | cell number change [%]
1 | CCc1noc(C)c1C(=O)Nc1ccccc1N1CCOCC1 | inactive | 
2 | Cc1oc(C(=O)O)cc1COc1cccc2cccnc12 | 6.51 µM (active) | 7.93
3 | O=c1cc(N2CCc3ccccc3C2)[nH]c(=O)n1-c1ccc(Br)cc1 | inactive | 
4 | Nc1ncc2c(n1)CCN(c1ccc([N+](=O)[O-])cc1)C2 | 23.1 µM (active) | -20.7
5 | CC1CCN(CCNC(=S)Nc2ccc(Cl)cc2)CC1 | inactive | 5.06
6 | CCc1ccc(NC(=O)CN2C(=O)CSC2=O)cc1 | inactive | -0.41
7 | CC(C)CC(=O)/C=C/n1c(=S)oc2ccccc21 | 23.1 µM (active) | -3.17
8 | CCOc1ccc2nc(N3C(=O)/C(=C/c4ccc(Cl)cc4)NC3=S)sc2c1 | inactive | 13.8
9 | COCCNC(=O)C1(C)C=CC2(CCCCC2)N1C(=O)c1ccccc1 (stereo unspecified) | inactive | -12.7
10 | CC(C)(C)NC(=O)COC(=O)c1ccc2c(c1)C(=O)N(Cc1ccco1)C2=O | inactive | -13.3
11 | O=C(Nc1ccc(F)c(F)c1)c1ccc2c(c1)OCO2 | inactive | -8.99
12 | CCCCn1c(-c2ccsc2)nc2c1c(=O)[nH]c(=O)n2CCC | inactive | 26
13 | CCOC(=O)c1c(C)nc2ccccc2c1C | inactive | 
14 | CCOC(=O)N1CCN(Cc2nnc(-c3ccccc3C)o2)CC1 | inactive | 3.5
15 | O=C(Nc1cc(=O)[nH]c2ncnn12)c1ccccc1 | inactive | -8.14
16 | CC(=O)N1CCN(CCN=CC2=C(O)CC(c3cccs3)CC2=O)CC1 (stereo unspecified) | 20.6 µM (active) | -26.6
17 | COc1cc(C(=O)Nc2cccc(-c3nc4ccccc4o3)c2C)cc(OC)c1OC | inactive | -6.82
18 | CCc1ccccc1N1CCN(S(=O)(=O)c2cc(OC)ccc2OC)CC1 | inactive | 
19 | COc1ccc2c(c1)c(CC(=O)O)c(C)n2C(=O)c1ccc(Cl)cc1 | inactive | 3.94
20 | CCN(CCNC(=O)C1CCN(S(=O)(=O)c2c(C)noc2C)CC1)c1ccccc1 | inactive | 0.289
21 | COc1ccc(N(CC(=O)Nc2ccc(OC)cc2OC)S(=O)(=O)c2ccccc2)cc1 | inactive | -4.04
22 | COc1ccc(OC)c(CCNC(=O)CCCc2nnc3n(C)c(=O)c4sccc4n23)c1 | 7.31 µM (active) | -24.6
23 | Cc1c(/C=N/N=C2\CCC3C4CCc5cc(O)ccc5C4CCC23C)cnn1C (stereo unspecified) | inactive | 13.3
24 | Cc1cc(Br)ccc1NC(=O)CNC(=O)CSc1ncccn1 | inactive | -9.9
25 | COC(=O)COc1coc(CN2CCN(c3cccc(Cl)c3)CC2)cc1=O | inactive | 12.5
